# Compound activity deposited in PubChem by National Center for Advancing Translational Sciences (NCATS).
# In the library only some 0.43% were active in any assay of this set; here they are far more common.
# GLA spleen mod: alpha-galactosidase A (human) modulation | P06280 | human spleen homogenate, 4MU-alpha-Gal fluorescence, 40 min | Potency, µM (highest dose often 80 µM), inactives show at the highest dose activity change, negative = inhibition, hits mostly inhibitors | actives 0.008% (n = 240,000);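 note: potency is the fitted concentration of half-maximal effect; 0% = enzyme with vehicle and -100% = no enzyme basal signal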
# Target sequence (P06280 32-429 limits assumed): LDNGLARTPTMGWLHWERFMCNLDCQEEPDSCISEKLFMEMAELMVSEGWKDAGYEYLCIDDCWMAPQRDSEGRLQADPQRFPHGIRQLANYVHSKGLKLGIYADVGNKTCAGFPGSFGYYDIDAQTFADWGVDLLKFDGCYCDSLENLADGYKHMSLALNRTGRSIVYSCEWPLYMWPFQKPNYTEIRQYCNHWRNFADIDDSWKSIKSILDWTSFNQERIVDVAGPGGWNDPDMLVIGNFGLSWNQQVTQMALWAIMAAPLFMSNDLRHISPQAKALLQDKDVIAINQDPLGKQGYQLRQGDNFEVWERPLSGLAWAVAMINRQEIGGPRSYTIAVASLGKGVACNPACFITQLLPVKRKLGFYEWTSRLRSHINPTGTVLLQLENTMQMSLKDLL
#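 Spleen homogenate 1 ug + cpd (titration) + 4-MU-alpha-D-galactopyranoside 1 mM; 37C 40 min; 50 mM citrate/phosphate pH 5.0, 0.01% Tween-20; stop pH 10; fluorescence 365/440; AC50 via Hill.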
# aGlu spleen mod: inhibitors or activators of human alpha-glucosidase in spleen homogenate; human spleen homogenate, 4-MU-alpha-glucoside fluorescence; AID 2112; actives 0.006% (n = 240,000); Potency, µM (highest dose often 79.9 µM), for inactives: at the top dose activity change, negative = inhibition, most hits filed as inhibitors;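 note: potency is the fitted concentration of half-maximal effect; 0% = enzyme with vehicle and -100% = no enzyme basal signal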
#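 AC50 values come from Hill-equation fits of concentration-response data, normalized to no-enzyme and full-activity controls. Enzyme source: 1 ug human spleen homogenate; 1 mM fluorogenic 4-MU glucoside, pH 5.0 citrate buffer, 37 C, 40 min.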
# GLA inh pH 4.5: inhibitors of human alpha-galactosidase A at pH 4.5. P06280. purified enzyme, 4-MU-alpha-Gal fluorescence, pH 4.5. activity change, negative = inhibition, % at 105 µM. 230,000 tested, under 10 active;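 note: 0% = full activity with enzyme and -100% = basal without enzyme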
# N370S GC mod: inhibits or activates N370S mutant glucocerebrosidase. AID 2101. Potency, µM (highest dose often 59.4 µM), for inactives: at the top dose activity change, negative = inhibition, most hits filed as inhibitors. P04062. N370S GC spleen homogenate, 4MU-glucoside fluorescence. actives 0.092% (n = 330,000);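 note: potency is the fitted concentration of half-maximal effect; 0% = full enzyme activity and -100% = no enzyme basal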
# GAA inh: alpha-glucosidase (human) inhibition | actives 0.005% (n = 200,000) | Potency, µM (doses to about 76.9 µM), for inactives: top-dose activity change, negative = inhibition, usual class: inhibitors | P10253 | purified human GAA, 4-MU-alpha-glucoside fluorescence;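 note: potency is the fitted concentration of half-maximal effect; plate controls were uninhibited enzyme wells for no effect and no-enzyme background for full effect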
#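 Fluorescence at Ex 365/Em 440 nm from 4-methylumbelliferone reported enzyme activity after 20 min at room temperature. Reactions used 4 nM enzyme and 400 uM substrate at pH 5.0; curves fitted with the Hill equation.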
# GAA glycogen mod: inhibitors or activators of human alpha-glucosidase glycogen cleavage | P10253 | AID 2100 | recombinant GAA, glycogen substrate, Amplex Red glucose oxidase fluorescence | Potency, µM (titrated, usually from 76.4 µM), inactives show at the top dose activity change, negative = inhibition, most hits filed as inhibitors | actives 0.38% (n = 300,000);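 note: potency is the fitted concentration of half-maximal effect; 0% = full enzyme reaction and -100% = no-enzyme basal signal; the screen sought inhibitors and activators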
#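 Recombinant human alpha-glucosidase (4 nM final) hydrolysed bovine liver glycogen (30 ug) for 40 min at 37 C in pH 5.0 citrate/phosphate with 0.01% Tween-20. Released glucose detected by glucose oxidase/Amplex Red, Ex 573/Em 610 nm. Compounds up to 77 uM; AC50 from Hill fits.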
# Starred values were filed as active, the others as inactive; ? = inconclusive; nt = not tested or not shown; ! = not active in a repeat; [ ] = remark or other dose. Calls come from the whole dose curve; as a rule, active = well fitted curve in the direction sought with a large enough effect; inconclusive = small, poorly fitted or top-dose-only effect, or another doubt; inactive = no such curve, though single readings can be large; an effect the other way counts as inactive or inconclusive.
SMILES,GLA spleen mod,aGlu spleen mod,GLA inh pH 4.5,N370S GC mod,GAA inh,GAA glycogen mod
CCCn1c(C(CO)Nc2nc(-c3cccc(Br)c3)cs2)nc2ccccc21 (configuration not stated),nt,nt,nt,1.78µM*,nt,2.0%[76.3 µM]
CC[C@H](C)[C@H](NC(=O)[C@H](CCC(=O)O)NC(=O)CNC(=O)[C@@H](NC(=O)[C@@H]1CCCN1C(=O)[C@@H](NC(=O)[C@@H]1CCCN1C(=O)[C@@H]1CCCN1C(=O)[C@H](CC(N)=O)NC(=O)[C@H](CC(N)=O)NC(=O)[C@@H](NC(=O)[C@H](CCSC)NC(=O)[C@H](Cc1c[nH]c2ccccc12)NC(=O)CNC(=O)[C@@H](NC(=O)[C@H](CCC(N)=O)NC(=O)[C@@H](N)CCC(=O)O)[C@@H](C)CC)[C@@H](C)O)[C@@H](C)CC)C(C)C)C(=O)O,0.2%,1.0%,nt,-2.8%,nt,nt
COc1cccc(C2C(C(=O)Nc3cccnc3)=C(C)Nc3nc(SCc4ccccc4)nn32)c1 (configuration not stated),nt,nt,nt,nt,nt,-3.4%[76.3 µM]
CCOC(=O)C1=C(c2ccccc2)Nc2c(c(=O)n(C)c(=O)n2C)C1c1ccc(O)c(OC)c1 (configuration not stated),5.8%,1.0%,-16.2,-9.9%,-0.6%,31.6µM*
CCOc1cc(/C=C2\SC(N)=NC2=O)ccc1O,nt,nt,nt,-3.6%,nt,10µM*
COc1ccc(C2=Nn3c(nnc3-c3ccc(OC)c(OC)c3)SC2)c(OC)c1,7.8%,-11.6%,nt,9.7%,nt,nt
Cc1ccc(-c2nnc3c4ccccc4c(C)nn23)cc1NC(=O)CN1CCOCC1,6.1%,3.0%,4.8,4.8%,-4.0%,0.5%
Cc1ccc(S(=O)(=O)Nc2cc(Cl)c(O)cc2C)cc1,-2.2%,6.6%,-3.6,4.5%,-10.4%,22.4µM*
O=c1[nH]c(CN2CCN(c3ccccc3O)CC2)nc2ccccc12,7.3%,1.6%,-2.3,-7.9%,?,7.94µM*
CC1OC(OCC2OC(Oc3cc(O)c4c(c3)OC(c3ccc(O)cc3)CC4=O)C(O)C(O)C2O)C(O)C(O)C1O (configuration not stated),14.7%,-1.0%,nt,-6.2%,nt,nt
COc1cccc(NC(=S)NNC(=O)c2c([N+](=O)[O-])c(C)nn2C)c1,-1.3%,-1.1%,2.2,-1.9%,0.7%,24.9µM*
CC12CCC(C(=O)NNc3ccc([N+](=O)[O-])cc3)(OC1=O)C2(C)C (configuration not stated),-4.2%,-4.3%,-14.2,-16.4%,nt,?
COc1ccc(CNc2nc(NCc3ccc(OC)cc3)c3ncn(C4CCCCC4)c3n2)cc1,-4.2%,-0.9%,nt,21.2%,nt,nt
CC(C)CC1Nc2ccc(C(=O)NCCCN3CCCCC3C)cc2NC1=O (configuration not stated),nt,nt,nt,-5.9%,nt,12.6µM*
CC[C@H](NC(=O)[C@H](CCC(=O)O)NC(=O)[C@H](CCC(=O)O)NC(=O)[C@H](CC(=O)O[S+](=O)([O-])c1cccc2c(NCCN)cccc12)NC(=O)[C@H](CCC(=O)O)NC(=O)[C@H](CC(=O)O)NC(C)=O)C(=O)ON[C@@H](C)C(=O)N[C@@H](CO)C(=O)N[C@@H](CCCCNC(=O)c1ccc(N=Nc2ccc(N(C)C)cc2)cc1)C(N)=O,0.8%,-0.3%,nt,-2.0%,nt,nt
Cc1ccc2nc3c(c(Nc4ccc(O)cc4)c2c1)CCC3,nt,nt,nt,?,nt,12.6µM*
CC1Sc2ccc(S(=O)(=O)CCC(=O)Nc3ccccc3Cl)cc2NC1=O (configuration not stated),nt,nt,nt,?,nt,-6.3%[76.3 µM]
Cn1sc(=O)n(Cc2ccccc2)c1=O,20.5%,9.8%,nt,-2.6%,nt,nt
O=C1NC(=O)c2c1c(-c1ccccc1)cc1[nH]c3ccc(O)cc3c21,1.9%,-27.4%,nt,-5.3%,nt,nt
COc1ccccc1CNc1ccnc(-c2ccccc2Cl)n1,-3.7%,-4.8%,nt,?,nt,nt
CC1(C)CC(O)C(C)(C)N1O (configuration not stated),-16.1%,-10.4%,-11.9,7.3%,-8.2%,15.7µM*
C(=N\Nc1ccc2ccccc2n1)/c1ccc2c(c1)OCCO2,-3.7%,-1.5%,-3.6,-0.2%,?,-28.5%
C#CCOCCOCCOCCNc1nc(N2CCN(C(=O)CCCCCCCCCCNC(=O)[C@H]([C@@H](C)CC)n3cc(CCCCCN)nn3)CC2)nc(N2CCN(C(=O)CCCCCCCCCCNC(=O)[C@H]([C@@H](C)CC)n3cc(CCCCN=C(N)N)nn3)CC2)n1,nt,nt,nt,17.8µM*,nt,nt
COc1ccc(S(=O)(=O)Nc2c(C(=O)O)[nH]c3ccc(OC)cc23)cc1,nt,nt,nt,-7.0%,nt,?
CCc1ccc(O)c(N=Cc2cccc(C)c2O)c1,4.4%,-8.4%,-5.9,-6.8%,2.8%,15.7µM*
SMILES,GLA spleen mod,aGlu spleen mod,GLA inh pH 4.5,N370S GC mod,GAA inh,GAA glycogen mod
COC(=O)N1C(c2ccccc2)=Cc2ccccc2C1CC(C)=O (configuration not stated),0.4%[17.5 µM],15.3%[17.4 µM],2.4,-8.4%[12.8 µM],nt,nt
CCCCCCCC#Cc1ccccc1C(NC(=O)OC)C(C(=O)OC)C(=O)OC (configuration not stated),-3.5%[17.5 µM],5.3%[17.4 µM],nt,12.4%[12.8 µM],nt,nt
C#CCOCCOCCOCCNc1nc(N2CCN(C(=O)CCCCCCCCCCNC(=O)Cn3cc(CCCCCN)nn3)CC2)nc(N2CCN(C(=O)CCCCCCCCCCNC(=O)[C@H]([C@@H](C)CC)n3cc(CCCCN=C(N)N)nn3)CC2)n1,nt,nt,nt,17.8µM*,nt,nt
Cc1ccc(S(=O)(=O)N(C)CCCC(=O)Nc2ccc(F)cc2)cc1,9.3%,3.3%,-9.0,7.6%,-5.3%,0.6%
COc1ccc(CNc2nc(-c3ccoc3)nc3ccccc23)c(OC)c1,-9.2%,-1.0%,-7.0,14.1µM*,nt,nt
CC1CCC(C(C)C)C(P(=O)(c2ccccc2)c2ccccc2)C1 (configuration not stated),-0.4%,-2.2%,nt,-3.2%,nt,nt
c1ccc(C2[C@H]3CN(CC4CCCCC4)[C@H](c4ccccc4)C34CC2(c2cccnc2)C4)cc1 (some centres not stated),2.7%,1.4%,1.9,14.1µM*,nt,-0.6%
Cc1ccc(NC2=CC(=O)c3sc(C)nc3C2=O)cc1,8.6%,-3.4%,nt,-4.8%,nt,nt
COCC(=O)N1CCc2nc(-c3ccccc3)c3c(c2C1)CO[C@@H](C)C3,2.7%[17.5 µM],-1.5%[17.4 µM],0.0,7.3%[12.8 µM],nt,nt
Cc1cc(NC(=O)c2c(F)cccc2Cl)no1,0.0%,-6.4%,4.0,12.0%,-3.9%,4.3%
C#CCOCCOCCOCCNc1nc(N2CCN(C(=O)CCCCCCCCCCNC(=O)[C@H]([C@@H](C)CC)n3cc(CCCCCN)nn3)CC2)nc(N2CCN(C(=O)CCCCCCCCCCNC(=O)[C@@H]([C@H](C)CC)n3cc(CCCCCN)nn3)CC2)n1,nt,nt,nt,17.8µM*,nt,nt
COc1cc(-c2nnc(SCc3cc(=O)oc4cc(O)c(O)cc34)o2)cc(OC)c1OC,8.0%,-21.1%,-0.5,-20.9%,-5.6%,15.8µM*
